# Experimental data as given in PubChem BioAssay (NCI).
# About 83,000 compounds went through this panel and 20% of them were active in at least one assay; those are over-represented in the sample as a whole.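 Growth was measured after 48 h exposure to one concentration of compound in 96-well plates. Values under 10 count as active.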 A number with no mark means an inactive call. Active and inactive are the calls of the source.
# What was measured:
# Test in all cases: NCI-60 one-dose screen, 48 h (100 = growth as untreated, 0 = no growth, -100 = all killed)
# Conditions in all cases: 10 µM unless noted
# [1] = tested on: DU-145 prostate
# [2] = tested on: K-562 leukemia
# [3] = tested on: MALME-3M melanoma
# [4] = tested on: MDA-MB-231 breast
# [5] = tested on: RXF 393 renal
# [6] = tested on: SF-268 CNS
# [7] = tested on: SF-295 CNS
# [8] = tested on: SF-539 CNS
# [9] = tested on: UACC-257 melanoma
# [10] = tested on: M14 melanoma
# [11] = tested on: HCT-15 colon
# [12] = tested on: HT29 colon
# [13] = tested on: SNB-19 CNS
# [14] = tested on: U251 CNS
# [15] = tested on: PC-3 prostate
# [16] = tested on: SK-MEL-5 melanoma
# [17] = tested on: UACC-62 melanoma
# [18] = tested on: SK-MEL-28 melanoma
# [19] = tested on: SNB-75 CNS
# [20] = tested on: LOX IMVI melanoma
Compound,growth [1],growth [2],growth [3],growth [4],growth [5],growth [6],growth [7],growth [8],growth [9],growth [10] [%],growth [11] [%],growth [12],growth [13],growth [14],growth [15],growth [16],growth [17],growth [18],growth [19],growth [20]
Clc1ccc(N/N=c2/oc3ccccc3cc2-c2cc3ccccc3[nH]2)cc1,88.6%,67%,55.3%,67.1%,76%,85.1%,71%,87.3%,84.1%,66.5,59.4,69.2%,85.4%,80.2%,63.9%,82.5%,73.9%,97.7%,–,–
NS(=O)(=O)c1ccc(Nc2nc(N/N=C/c3ccccn3)nc(Nc3ccccc3)n2)cc1,4.85% (active),12.3%,-68.2% (active),-29.9% (active),-74% (active),-22% (active),0.752% (active),-42.1% (active),-18.1% (active),–,17.6,6.29% (active),9.62% (active),-55.2% (active),-7.87% (active),-84.8% (active),-49.3% (active),-64.3% (active),-25.4% (active),-43.7% (active)
O=C1[C@H]2Cc3c([nH]c4ccccc34)[C@@H](c3ccc(Cl)cc3)N2C(=O)CN1C1CCN(Cc2ccccc2)CC1,55.2%,9.91% (active),72.9%,55.2%,41%,50%,64.9%,63.7%,68%,–,23.7,27.1%,66.5%,63.7%,30.4%,56.1%,75.4%,67.8%,79.8%,17.4%
Cc1ccc(-n2c(/C=C3\C(=O)Nc4ccccc43)ccc2CO)cc1,92.2%,19.2%,44%,64%,66.1%,89.5%,69.8%,68.7%,85.8%,–,31.2,60.7%,81%,77.8%,66.5%,73.7%,50.6%,70.9%,41.5%,62.5%
COc1cc(Nc2c(C#N)cnn3cc(-c4cnn(CC(C)(C)O)c4)cc23)ccc1Cl,47.6%,12.9%,67.5%,65.4%,-20.3% (active),56.5%,63%,8.69% (active),81.7%,–,29.9,54.3%,88.1%,67.2%,62.4%,65.3%,46%,86%,55.5%,31%
O=S(=O)(NCCNc1nccc(-n2cnc3ccccc32)n1)c1ccc(C(F)(F)F)cc1,71.8%,40.8%,71.4%,64%,38.2%,59.5%,44.7%,64.8%,36.8%,–,60.7,68%,69.8%,69.6%,45.5%,8.48% (active),42.4%,77.2%,46.8%,57.4%
Cc1ccc(NC(=O)c2ccc(CN3CCN(C)CC3)cc2)cc1Oc1ccc(-c2[nH]nc3ncnc(N)c23)cc1,106%,9% (active),68.8%,95.9%,78.3%,89%,103%,85.9%,98.5%,–,99.4,12.6%,104%,86.8%,84.5%,85.2%,84.3%,88.6%,75.1%,66.7%
O=C1Nc2ccccc2/C1=C/c1ccc(CO)n1-c1ccc(Cl)cc1,81.4%,19.3%,27.6%,58.1%,57.1%,74.2%,33.8%,44.5%,83.4%,–,24,26.7%,66.1%,56.4%,53.5%,51.9%,33.9%,57.7%,32.8%,43.5%
O=C(CSc1nnc(-c2ccc(Cl)cc2)n1-c1ccccc1)Nc1ccc(Br)cc1,41.2%,40.5%,-3.16% (active),-29.8% (active),-31.6% (active),42.2%,-34.3% (active),-66.7% (active),50.3%,–,67,21.3%,35%,-51.8% (active),13.5%,31.2%,20.2%,33.4%,-33.7% (active),-54.5% (active)
Cc1ccc(-c2cc3nc(C(Cl)Cl)nc(-c4cccs4)n3n2)cc1,3.22% (active),93.2%,71.7%,41.6%,40.5%,82.2%,32.8%,68.5%,106%,–,61.7,39.2%,63.8%,39.4%,66.5%,96.8%,78.9%,87.4%,110%,96.2%
O=S(=O)(NCCCNc1nccc(-c2[nH]c(-c3ccccc3)nc2-c2ccc(Cl)c(O)c2)n1)c1cccc(F)c1,66.1%,35.3%,2.24% (active),60.2%,34.1%,74.3%,47.4%,94.1%,25.6%,–,38.6,61.7%,82.9%,64.4%,46.8%,23.5%,19.3%,25.3%,104%,39.8%
